Measurements published in PubChem BioAssay (NCI).
The panel holds about 83,000 compounds, 20% with a hit somewhere; the sample as a whole holds those more often.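 How to read the values: 0–100, growth inhibition (40 = 60% inhibited); 0, no net growth; -100 to 0, cell death (-40 = 40% of starting cells died; -100 = all dead).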 Unmarked numbers belong to inactive results. Calls of active or inactive are those of the source. How the source made its calls: active means growth percent below 10; inactive means the rest.

Tests used:
Experiment in all cases: NCI-60 one-dose screen, 48 h (100 = growth as untreated, 0 = no growth, -100 = all killed)
Conditions in all cases: 10 µM unless noted
[1] = tested on: NCI-H23 lung
[2] = tested on: NCI-H226 lung
[3] = tested on: NCI-H322M lung
[4] = tested on: HOP-62 NSCLC
[5] = tested on: NCI-H460 lung
[6] = tested on: NCI-H522 lung
[7] = tested on: A549/ATCC NSCLC
[8] = tested on: 786-0 renal
[9] = tested on: COLO 205 colon
[10] = tested on: DU-145 prostate
[11] = tested on: K-562 leukemia
[12] = tested on: MALME-3M melanoma
[13] = tested on: MDA-MB-231 breast
[14] = tested on: RXF 393 renal
[15] = tested on: SF-268 CNS
[16] = tested on: SF-539 CNS
[17] = tested on: UACC-257 melanoma
[18] = tested on: M14 melanoma
[19] = tested on: HCT-15 colon
[20] = tested on: SF-295 CNS

| SMILES | growth [1] | growth [2] [%] | growth [3] [%] | growth [4] [%] | growth [5] | growth [6] | growth [7] [%] | growth [8] [%] | growth [9] [%] | growth [10] [%] | growth [11] | growth [12] | growth [13] [%] | growth [14] [%] | growth [15] [%] | growth [16] | growth [17] [%] | growth [18] [%] | growth [19] [%] | growth [20] |
| --- | --- | --- | --- | --- | --- | --- | --- | --- | --- | --- | --- | --- | --- | --- | --- | --- | --- | --- | --- | --- |
| CCC(C)CC(C)C(=O)c1c(O)ccn(O)c1=O (stereo unspecified) | 25.2% | 95.8 | 52.5 | 24 | 23.7% | 33.2% | 22.6 | 70 | 108 | 42.7 | 18.2% | 42.1% | 45.3 | 35.4 | 26.4 | 5.81% (active) | 27.1 | 15.5 | 25.3 | – |
| Cc1cc(C)n2nc(SCC(=O)Nc3sc4c(c3C(N)=O)CCC4)nc2n1 | 101% | 87.1 | 99.7 | 93.7 | 116% | 94% | 146 | 96.4 | 118 | 101 | 119% | 106% | 99.2 | 117 | 113 | 90.8% | – | 102 | 108 | 101% |
| CSc1ccc2c(c1)N(CCC1CCCCN1C)c1ccccc1S2 (stereo unspecified) | 83.9% | 107 | 64 | 68.8 | 46.8% | 56.3% | 63.9 | 43.9 | 18.9 | 68.7 | 1.49% (active) | 72.8% | 46.3 | 26.7 | 54.5 | – | 32.8 | – | 43.4 | 58.4% |
| O=C(NCCCO)c1cc(Cl)ccc1O | 8.32% (active) | 24.3 | 83.6 | 36.3 | 9.74% (active) | -1.53% (active) | 38.5 | 49.5 | 25 | 36.1 | 11.1% | 0.89% (active) | 28.2 | 40.7 | 28.4 | 45% | 16.4 | 30.3 | 77.5 | – |
| O=C(O)c1ccccc1C(=O)OC1CCCC2CCCC21 (stereo unspecified) | 95.1% | 101 | 115 | 98.2 | 112% | 107% | 101 | 116 | 117 | 103 | 102% | 133% | 121 | 104 | 106 | 102% | 105 | 115 | 92.1 | – |
| CO[C@H]1/C=C/O[C@@]2(C)Oc3c(C)c(O)c4c(O)c(c(/C=N/N5CCN(C)CC5)c(O)c4c3C2=O)NC(=O)/C(C)=C\C=C\C(C)[C@H](O)[C@@H](C)[C@@H](O)[C@@H](C)[C@@H](OC(C)=O)[C@@H]1C (stereo partly specified) | 96.3% | 84.5 | 112 | 99.4 | 103% | 105% | 97.1 | 96.6 | 103 | 104 | 100% | 105% | 98.5 | 104 | 109 | – | 103 | 102 | 87.7 | 98.8% |
| Nc1ccc(S(=O)(=O)Nc2ncccn2)cc1 | 114% | 100 | 120 | 108 | 108% | 106% | 100 | 107 | 114 | 104 | 104% | 118% | 98.6 | 118 | 108 | – | 105 | 115 | 99.1 | 104% |
| CC1CC(C)/C(=N/NC(N)=O)C(C(O)CC2CCC(=O)NC2=O)C1 (stereo unspecified) | 36.1% | 42.3 | 14.4 | 49.3 | 31.7% | 18% | 27.7 | 25 | 42.1 | 37.4 | 40.8% | 35.6% | 46.9 | 38.2 | 34.1 | – | 54.9 | 34.1 | 37.8 | -9.66% (active) |
